Screening results as filed in PubChem.
The list is not random: actives were taken first. Their share in the collection is about 1.7%.
Myeloid diff 2: promotes myeloid progenitor differentiation. 1% of 360,000 active. ER-HoxA9 myeloid progenitors, lysozyme-GFP differentiation, flow cytometry. calls only at 10 µM;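 active = normalized GFP-positive differentiation at or above the plate's own cutoff, the solvent-only control mean plus 3 SD; inconclusive = no clear call, values can overlap the other calls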;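 note: cells exposed to compound for four days before flow analysis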
TLR4 MyD88 comp: inhibitors of human TLR4-MyD88 binding; AID 861; O00206+Q99836; 0.18% of 200,000 active; HeLa CL3-4 TLR4/MyD88 BLA complementation, FRET ratio; inhibition, % at 8.4 µM; in the data active = inhibition above about 25%;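 note: 0% = vehicle and 100% = reference inhibitor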
Target sequence (O00206 whole entry, looked up): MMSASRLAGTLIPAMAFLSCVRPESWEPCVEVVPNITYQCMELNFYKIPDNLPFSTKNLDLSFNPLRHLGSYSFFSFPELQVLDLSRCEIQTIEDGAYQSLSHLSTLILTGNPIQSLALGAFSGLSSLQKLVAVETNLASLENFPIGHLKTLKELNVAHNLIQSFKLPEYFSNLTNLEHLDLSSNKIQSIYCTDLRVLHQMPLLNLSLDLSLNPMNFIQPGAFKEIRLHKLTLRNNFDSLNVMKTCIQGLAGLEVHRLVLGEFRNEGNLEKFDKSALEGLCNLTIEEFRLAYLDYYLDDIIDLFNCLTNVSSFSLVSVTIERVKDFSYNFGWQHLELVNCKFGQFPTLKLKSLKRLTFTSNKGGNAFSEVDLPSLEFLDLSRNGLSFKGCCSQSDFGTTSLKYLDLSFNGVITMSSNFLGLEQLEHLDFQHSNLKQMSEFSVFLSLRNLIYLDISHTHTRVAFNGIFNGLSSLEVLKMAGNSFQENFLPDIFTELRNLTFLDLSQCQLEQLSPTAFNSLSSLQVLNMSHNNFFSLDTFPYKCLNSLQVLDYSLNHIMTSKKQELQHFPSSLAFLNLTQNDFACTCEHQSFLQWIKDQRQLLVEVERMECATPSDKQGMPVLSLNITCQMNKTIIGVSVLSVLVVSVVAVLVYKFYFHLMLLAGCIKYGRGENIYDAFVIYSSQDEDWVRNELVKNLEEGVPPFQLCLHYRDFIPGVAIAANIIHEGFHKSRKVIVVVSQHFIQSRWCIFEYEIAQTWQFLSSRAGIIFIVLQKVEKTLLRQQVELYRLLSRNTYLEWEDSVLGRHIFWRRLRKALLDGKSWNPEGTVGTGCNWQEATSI
Target sequence (Q99836 whole entry, looked up): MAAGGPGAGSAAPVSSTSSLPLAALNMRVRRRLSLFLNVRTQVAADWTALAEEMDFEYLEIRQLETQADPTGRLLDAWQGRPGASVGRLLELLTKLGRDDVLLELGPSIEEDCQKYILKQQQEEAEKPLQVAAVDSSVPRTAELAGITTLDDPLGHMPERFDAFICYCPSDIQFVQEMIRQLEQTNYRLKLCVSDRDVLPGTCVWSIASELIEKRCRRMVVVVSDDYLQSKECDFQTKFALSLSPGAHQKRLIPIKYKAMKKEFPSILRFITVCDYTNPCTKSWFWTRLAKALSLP
NOD2 RIPK2 PPI: NOD2-RIPK2 protein interaction inhibition | O43353 | CHO BLA complementation NOD2-RIPK2, CCF4 ratio | inhibition, % at 4.98 µM | 0.38% of 360,000 active | AID 624267; in the data active = inhibition above about 21%;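 note: 0% = vehicle only and 100% = reference blocker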
ABCB6 inh MLPCN: inhibitors of human ABC transporter ABCB6 | K562-ABCB6 porphyrin accumulation, flow cytometry, 1 h; hits give low values | fluorescence ratio to DMSO, % at 10 µM | 0.19% of 360,000 active;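 active = fluorescence ratio to DMSO below 75%, the collection mean minus 3 SD; inconclusive = too few cells collected in the well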;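 note: signal is porphyrin accumulated inside mitochondria; 100% equals median channel fluorescence of DMSO control wells; lower ratio means ABCB6 inhibition with less porphyrin fluorescence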
TLR9-MyD88 block: inhibitors of human TLR9-MyD88 binding | AID 504734 | 0.21% of 340,000 active | inhibition, % at 4.98 µM | CHO BLA complementation TLR9-MyD88, CCF4 FRET ratio;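 active = inhibition above the mean over all tested compounds plus 3 SD, cut at about 21% in these data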;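 note: 0% = DMSO only wells and 100% = clavulanate BLA inhibitor control wells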
Starred values were filed as active, the others as inactive; i = inactive; ? = inconclusive; nt = no result shown; + = active, no number.

SMILES	Myeloid diff 2	TLR4 MyD88 comp	NOD2 RIPK2 PPI	ABCB6 inh MLPCN	TLR9-MyD88 block
O=C(NCCN1CCOCC1)c1cc2sccc2n1Cc1ccc(Cl)cc1	+	4	10	95	2
COc1ccc(/C=C2\SC(=S)N(CCCC(=O)N3CCCCC3CCO)C2=O)cc1 (centres undefined)	+	nt	2	100	-9
CCN(CC)S(=O)(=O)c1ccc(N2CCOCC2)c(NS(=O)(=O)c2cc(C(C)(C)C)ccc2C)c1	i	2	-3	104	4
COC(=O)Nc1ccc(S(=O)(=O)N2CCC(C(=O)NC3CCCCC3)CC2)cc1	+	4	-2	148	-3
COc1ccc(NC(=O)Nc2cccc3c2O[C@H](CN(C)Cc2ccc(-c4ccccc4)cc2)[C@@H](C)CN([C@H](C)CO)C3=O)cc1	?	nt	-14	91	1
O=C1c2ccccc2-c2onc3c(N4CCN(CCO)CC4)cc(N4CCN(C(=O)c5ccco5)CC4)c1c23	+	nt	-1	105	4
COc1cccc(OCc2cc(C(=O)NC3CCOCC3)no2)c1	+	nt	-1	94	1
Cn1c(C(=O)N2CCCC(C(=O)NCCCSC3CCCCC3)C2)cc2sccc21 (centres undefined)	i	3	-6	94	1
C/C=C(/C)C(=O)OC1CC(C)(C)C[C@H]2C3=CC[C@@H]4[C@@]5(C)CCC(O[C@@H]6O[C@@H](C(=O)O)[C@@H](O)C(O[C@@H]7OC[C@H](O)[C@@H](O)[C@@H]7O[C@@H]7OC(CO)C(O)[C@@H](O)[C@@H]7O)C6O[C@@H]6OC(CO)C(O)C(O)C6O)[C@@](C)(CO)[C@@H]5CC[C@]4(C)[C@]3(C)CC(O)[C@@]12CO (some centres undefined)	i	nt	10	104	-1
Cc1ccc(CC(=O)O/N=C(\N)c2ccncc2)cc1	+	nt	-10	100	-8
Fc1ccc(COc2cccc(CNCc3ccncc3)c2)cc1	+	-6	3	98	-1
COc1ccc(CNC(=O)CSc2ncn[nH]2)cc1OC	+	nt	4	107	10
c1ccc2c(c1)NCC1CCCN21 (centres undefined)	+	nt	7	124	-1
CC(C)C[C@H]1CN(CCCC[C@@H]2CNC(=O)C(=O)N2Cc2ccccc2)C(=O)C(=O)N1CC1CCCCC1	i	nt	1	99	nt
O=c1oc2ccccc2c(Nc2cccc3cccnc23)c1[N+](=O)[O-]	i	-7	7	153	2
CC1(C(=O)Nc2ccc3[nH]ncc3c2)CCN1C(=O)C/C=C/c1ccccc1 (centres undefined)	+	nt	12	109	nt
CCOC(=O)C1=C(N)n2c(s/c(=C\c3ccncc3)c2=O)=C(C(=O)OCC)C1c1ccncc1 (centres undefined)	i	-6	-13	89	nt
Cc1cccc(C)c1NC(=O)C(c1ccncc1)n1c(=O)c(-c2ccco2)nc2ccccc21 (centres undefined)	i	nt	-9	nt	nt
O=C(NCc1ccccc1)C1c2ccccc2OCC(=O)N1Cc1ccco1 (centres undefined)	i	nt	-7	98	nt
Cc1[nH]c2ccccc2c1/C=C/c1cc[n+](C)cc1	+	11	3	i	9
COc1cc(NC(=O)CCNC(=O)Cn2cnc3sc4c(c3c2=O)CCCC4)cc(OC)c1OC	+	nt	2	86	-7
Cc1ccc(S(=O)(=O)N(Cc2ccc(Cl)cc2)c2ccccc2C(=O)NCc2ccco2)cc1	i	-5	9	97	11
Cc1[nH]c(-c2ccc(F)cc2)cc1C(=O)N1CCN(c2ccc(Cl)cc2)CC1	i	nt	-2	90	1
Cc1ccc(C)c(Cn2ncc3ccccc32)c1	i	nt	-9	100	0
COC(=O)c1ccc2nc(-c3ccc(C)cc3)c(CC3CCCCC3)n2c1	i	nt	-3	97	nt
SMILES	Myeloid diff 2	TLR4 MyD88 comp	NOD2 RIPK2 PPI	ABCB6 inh MLPCN	TLR9-MyD88 block
CNc1cncc(-c2cccc(C(=O)NC3CC3)c2)n1	i	nt	3	95	nt
O=C1NC(=S)S/C1=C/c1ccc(OC(=O)c2ccco2)cc1	+	nt	-17	99	1
Cc1cccc(CSc2nc3nc(C)cc(C)n3n2)c1	+	nt	-9	458	-10
CCOC(=O)NC(=O)CSc1nc(C)cc(C(F)(F)F)c1C#N	+	-11	-15	143	-1
CS(=O)(=O)Nc1cccc(C2=NN(S(C)(=O)=O)C(c3ccc4c(c3)OCO4)C2)c1 (centres undefined)	i	-6	-5	101	-1
COc1ccc(NC(=O)C2=CC(c3cccs3)=NS(=O)(=O)N2C)cc1	+	nt	13	105	-8
CCn1c2ccccc2c2cc(NC(=O)c3cccc(OC)c3OC)ccc21	+	-12	1	98	-2
CC(NC(=O)COC(=O)/C=C/c1ccc2c(c1)OCO2)c1ccccc1 (centres undefined)	i	nt	1	96	2
COc1ccc(CCn2c(N)c(C(=O)NCc3ccco3)c3nc4ccccc4nc32)cc1	nt	3	-10	111	-9
COc1ccc2c(CC(=O)N3CCN(S(=O)(=O)c4cccs4)CC3)coc2c1	i	3	-7	97	5
Cc1sc2ncnc(SCC(=O)NC(=O)NCc3ccco3)c2c1C	+	0	-13	104	-5
Cc1ccc(Nc2ncnc3sc(C)c(C)c23)cc1C	+	-2	6	95	10
O=C(NCCc1ccccc1)c1ccc2[nH]c(=O)c(=O)[nH]c2c1	i	nt	4	102	8
CC1=CCC(C(=O)O)C(C(=O)Nc2nc3ccc(S(C)(=O)=O)cc3s2)C1 (centres undefined)	+	-8	-11	103	-3
Cc1cc(NC(=O)CCC(=O)N(c2ccccc2)C(C(=O)NC2CCCC2)c2ccccc2C)no1 (centres undefined)	i	nt	-12	97	-1
Cc1cccc(C2(c3cccc(C)c3)OC(=O)c3ccccc32)c1	+	-10	-21	127	6
CCc1nc(SCC(=O)N2CCN(c3ccccc3)CC2)c2c(=O)n(C)c(=O)n(C)c2n1	nt	-33	nt	nt	nt
CC(C)CNC(=S)N1CCC(NC(=O)c2ccco2)CC1	i	-8	1	98	-2
O=c1c2[nH]cnc2n(-c2cccc(F)c2)c(=O)n1Cc1ccccc1	i	nt	-9	100	-9
CCCCN(CC)CCNC(=O)Cn1cc2c(n1)-c1c(oc(C(=O)N3CCCC3)c1C)CC2	i	nt	1	103	4
O=C1CCCC2=C1C(c1ccc(O)c(O)c1)Nc1ccc3ccccc3c12 (centres undefined)	i	nt	-15	93	-3
Cn1c(=O)c2ncn(CC(=O)Nc3ccc4c5c(cccc35)CC4)c2n(C)c1=O	+	10	2	128	-4
Cc1ccc(S(=O)(=O)NC2CC(C)(C)N(O)C(C)(C)C2)cc1	i	nt	10	108	-12
N#C/C(=C/c1ccc(-c2ccccc2)o1)c1nc(-c2cccs2)cs1	+	15	12	290	16
Cc1ccc(OCc2nc(-c3cccnc3)no2)cc1C	i	6	-7	112	-4
CN(c1ccc(C(=O)Nc2ccc3c(c2)OCCO3)cc1)S(C)(=O)=O	+	-10	-4	95	1
